# Measured values from PubChem BioAssay (NCATS).
# Inconclusive results are not listed. Entries that show only a call come without a potency. Values without a mark were called inactive. Calls of active or inactive are those of the source. The call rests on the fitted dose curve; in most records, active means well fitted curve in the direction sought with a large enough effect; inconclusive means small, poorly fitted or top-dose-only effect, or another doubt; inactive means no such curve, though single readings can be large; an effect the other way counts as inactive or inconclusive. Numbered stars: 1 amine (or outer) side, 2 acyl side, 3 side chain; on linkers, the order of the positions; unused ones are H or OH. Square brackets hold non-standard residues; d marks the D form. Peptide text beside a SMILES is read from it. ξ: configuration not given here. X4 = O=C(C1CC2(c3ccc(O)cc3)c3ccccc3NC2N1[*:1])[*:2]; ξW = NC(Cc1c[nH]c2ccccc12)C(=O)O; ξY = NC(Cc1ccc(O)cc1)C(=O)O
# Key:
# [1] = U-118MG Cancer Cell Toxicity qHTS against the NCATS CANVASS Library (AID 1347351); further: potency means the concentration at half of the fitted maximal effect
# Procedure, shortened: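 Quantitative HTS format: an 11-concentration series was applied to 1000 cells/well following a 4-hour attachment. Cultures ran 72 hours before ATP luminescence detection by CellTiter-Glo.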
# [2] = A2780 Cisplatin Sensitive Ovarian Cancer Cell Toxicity qHTS against the NCATS CANVASS Library (AID 1347353); further: nearly all actives have a fitted effect of over 60% in size; further: potency means the concentration at half of the fitted maximal effect
# Procedure, shortened: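 750 cells/well, 4 h settle; 11-pt cpd titration; 72 h, 37 °C, 5% CO2; ATPLite 10 min RT; luminescence read.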
# [3] = UWB1.289-WTBRCA1 Cancer Cell Toxicity qHTS against the NCATS CANVASS Library (AID 1347354); further: potency means the concentration at half of the fitted maximal effect
# Procedure, shortened: (§1)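 1000 cells/well, 4 h pre-incubation 37 °C/5% CO2; 11-pnt titration; 72 h; CellTiter-Glo 15 min RT, luminescence.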
# [4] = HEK-293 Cancer Cell Toxicity qHTS against the NCATS CANVASS Library (AID 1347355); further: nearly all actives have a fitted effect of over 65% in size; further: potency means the concentration at half of the fitted maximal effect; on outcome: series mostly up to about 46 µM
# Procedure, shortened: as §1
# [5] = HPAF-II 12hr Apoptosis Induction qHTS against the NCATS CANVASS Library (AID 1347358)
# Procedure, shortened: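 Caspase-Glo 3/7 luminescence (DEVD substrate) reports caspase activity in HPAF-II cells after 12 h compound treatment at 37 degrees C. Compounds were tested in an 11-point series. Doxorubicin served as control.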
# [6] = KB-8-5-11 Cancer Cell Toxicity qHTS against the NCATS CANVASS Library (AID 1347364); further: nearly all actives have a fitted effect of over 75% in size; further: potency means the concentration at half of the fitted maximal effect
# Procedure, shortened: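 CellTiter-Glo luminescence after 72 h exposure; 500 KB-8-5-11 cells/well, DMEM/10% FBS, 37C, 5% CO2; compounds in 11-pt qHTS. Follow-up confirmation included medium with 1uM tariquidar.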
# [7] = SDT Cancer Cell Toxicity qHTS against the NCATS CANVASS Library (AID 1347365); further: nearly all actives have a fitted effect of over 60% in size; further: potency means the concentration at half of the fitted maximal effect
# Procedure, shortened: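 Luminescent ATP read-out (CellTiterGlo) after 72 hr compound exposure of dog glioma SDT cells, 500 per well. Eleven-point titrations; bortezomib titration run alongside as control.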
# [8] = G06 Cancer Cell Toxicity qHTS against the NCATS CANVASS Library (AID 1347368); further: nearly all actives have a fitted effect of over 60% in size; further: potency means the concentration at half of the fitted maximal effect
# Procedure, shortened: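 ATP luminescence (CellTiterGlo) readout of cytotoxicity. Canine G06 glioma cells, 500/well, 72 hr incubation at 37C with compounds; bortezomib titration served as control.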
# [9] = qHTS for Hypoxia signaling pathway (HIF-1) antagonists against the NCATS CANVASS Library (AID 1347374); further: nearly all actives have a fitted effect of over 60% in size; further: potency means the concentration at half of the fitted maximal effect
# Procedure, shortened: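 Beta-lactamase reporter under HRE control in ME-180 cells; CoCl2 stimulus (60 uM solution as added), compounds 11-pt qHTS, 17 h 37C. CCF4 dye 2 h RT, 460/530 nm emission. CellTiter-Glo viability in same wells.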
# [10] = qHTS for H2AX Agonists against the NCATS CANVASS Library (AID 1347378)
# Procedure, shortened: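 Phospho-H2AX (S139) in CHO-K1 lysates measured by HTRF, reported as 665/615 nm emission ratio after 24 hr antibody incubation at room temperature. Cells were first treated with a compound series for 3 hr at 37C (0.76% DMSO final).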
# [11] = Cytotoxicity qHTS for assessment of Hepg2 cells membrane integrity screened against the NCATS CANVASS Library (AID 1347387)
# Procedure, shortened: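 LDH release read by fluorescence (560 nm ex/590 nm em) after CytoTox-ONE addition and 10 min RT; signal tracks lysed cells. HepG2, 2000 cells/well, plated overnight; compound 5 hr, 37C, 5% CO2, final 0.59 nM - 46 uM, 11 points.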
# [12] = qHTS for Activators of p53 Stress Response Pathway screened against the NCATS CANVASS Library (AID 1347388); further: potency means the concentration at half of the fitted maximal effect
# Procedure, shortened: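 Beta-lactamase reporter driven by p53 response elements in HCT-116 cells, read as the 460 nm/530 nm emission ratio after CCF4 loading, following 16 h of exposure to an 11-point series. Cell viability was measured in the same wells by CellTiter-Glo luminescence.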
# [13] = qHTS assay for small molecule disruptors of mitochondrial membrane potential screened against the NCATS CANVASS Library (AID 1347389); further: nearly all actives have a fitted effect of over 60% in size; further: potency means the concentration at half of the fitted maximal effect
# Procedure, shortened: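 Red/green fluorescence ratio read-out: J-aggregates ex 540/em 590 nm, monomers ex 490/em 535 nm. HepG2, 1 hr compound treatment, then 30 min Mito-MPS dye at 37C. 11-pt qHTS concentration series.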
# [14] = Secretion counterscreen for inhibitors of the SERCaMP assay screened against the NCATS CANVASS Library (AID 1347390);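 further: light from luciferase secreted into medium read as a measure of general secretion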; further: potency means the concentration at half of the fitted maximal effect
# Procedure, shortened: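 Counterscreen for secretory-pathway interference: after 4 h attachment, SH-SY5Y-GLuc cells were exposed 20 hours to compounds (final 0.001 - 77 uM), then coelenterazine added and GLuc luminescence recorded; Brefeldin A served as control.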
# [15] = qHTS for inhibitors of ER calcium dysfunction: SERCaMP assay screened against the NCATS CANVASS Library (AID 1347393); further: nearly all actives have a fitted effect of over 40% in size; further: potency means the concentration at half of the fitted maximal effect
# Procedure, shortened: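 Thapsigargin-induced ER calcium depletion drives GLuc-SERCaMP secretion from SH-SY5Y cells; compounds given 16 h beforehand were scored by lowered coelenterazine luminescence after 4 h challenge.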
# [16] = Viability qHTS for inhibitors of the SERCaMP assay screened against the NCATS CANVASS Library (AID 1347400); further: nearly all actives have a fitted effect of over 70% in size; further: potency means the concentration at half of the fitted maximal effect
# Procedure, shortened: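 CellTiter-Glo luminescence readout after 48 h compound exposure (11-pnt qHTS series) of SH-SY5Y-GLuc SERCaMP MJH297 cells seeded at 1000 cells/well; bortezomib positive control.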
# [17] = system: NAD(P)H diaphorase (Clostridium kluyveri); assay: Diaphorse counterscreen qHTS: Assay Interference Panel against the NCATS CANVASS Library (AID 1347362)
# Procedure, shortened: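 Counterscreen for coupling-enzyme interference: resorufin fluorescence from resazurin/NADH turnover, read after 5 min at room temperature. Compounds were tested over an 11-point series after 15 min dark preincubation with diaphorase in PBS-Tween.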
# [18] = qHTS for Hypoxia signaling pathway (HIF-1) agonists against the NCATS CANVASS Library (AID 1347375)
# Procedure, shortened: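 Read-out: beta-lactamase FRET (CCF4-AM, ex 405, em 460 and 530 nm) after 2 h at room temperature. ME-180 cells stably carrying HRE-bla were treated 17 h at 37C with compounds in an 11-point concentration series.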
# [19] = DH5-alpha competent E. coli microbial cell viability qHTS against the NCATS CANVASS Library (AID 1347377); conditions: outcome: dose series up to 46.1 µM unless noted
# Procedure, shortened: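 Luminescent ATP read-out (BacTiter-Glo, 20 min RT) after overnight 37C culture of DH5-alpha E. coli with compounds; daunomycin control at 0.2 nM–9.2 uM final.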
# [20] = target: Nuclear receptor subfamily 1 group I member 3 (Homo sapiens) (UniProt Q14994); assay: qHTS for Constitutive Androstane Receptor (CAR) Antagonist screened against the NCATS CANVASS Library (AID 1347372); further: potency means the concentration at half of the fitted maximal effect
# Procedure, shortened: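 Antagonist mode: compound added alongside 50 nM CITCO to HepG2-hCAR-CYP2B6 reporter cells, 24hr at 37C. Viability by CellTiter-Fluor fluorescence, then CAR-driven luciferase by ONE-Glo luminescence.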
# Chain of Nuclear receptor subfamily 1 group I member 3 (Homo sapiens) (Q14994 whole entry, looked up): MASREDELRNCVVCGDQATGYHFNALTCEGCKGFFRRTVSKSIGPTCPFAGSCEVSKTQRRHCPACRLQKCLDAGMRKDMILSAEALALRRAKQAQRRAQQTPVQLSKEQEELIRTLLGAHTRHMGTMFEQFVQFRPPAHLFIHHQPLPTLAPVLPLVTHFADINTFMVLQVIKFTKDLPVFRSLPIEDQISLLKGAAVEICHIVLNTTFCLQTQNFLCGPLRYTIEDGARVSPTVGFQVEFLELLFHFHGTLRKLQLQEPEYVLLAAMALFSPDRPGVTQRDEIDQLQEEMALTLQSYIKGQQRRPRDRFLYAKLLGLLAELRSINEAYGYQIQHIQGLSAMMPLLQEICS
SMILES,Potency [1],Potency [2],Potency [3],Potency [4],Potency [5],Potency [6],Potency [7],Potency [8],Potency [9],Potency [10],outcome [11],Potency [12],Potency [13],Potency [14],Potency [15],Potency [16],Potency [17],Potency [18],outcome [19],Potency [20]
CO[C@@H]1C[C@@H](C[C@H]2CC[C@H](C)[C@H]([C@@H](C)C(=O)O)O2)O[C@]2(O[C@](C)([C@H]3CC[C@@](C)([C@@H]4O[C@@H]([C@H]5O[C@](C)(O)[C@H](C)C[C@@H]5C)C[C@@H]4C)O3)C[C@H]2C)[C@@H]1C,5.3 µM (active),0.0372 µM (active),9.41 µM (active),0.296 µM (active),inactive,5.9 µM (active),0.0935 µM (active),0.132 µM (active),2.11 µM (active),inactive,inactive,3.71 µM (active),18.6 µM (active),0.484 µM (active),inactive,10.7 µM (active),,,,
C=C[C@]1(C)CC[C@@H]([C@H](C)C(=O)OCC)O1,inactive,,inactive,,inactive,,,,inactive,inactive,inactive,inactive,,inactive,inactive,inactive,inactive,inactive,inactive,
C/C=C/C=C/C1(O)C2C=C3C(=O)CC45C(=O)C(O)=C(C)C(=O)C4C1C1(C(=O)C(O)=C(C)C(=O)C351)C2C (stereo unspecified),inactive,inactive,inactive,inactive,inactive,inactive,inactive,inactive,inactive,inactive,inactive,inactive,inactive,inactive,inactive,inactive,inactive,inactive,inactive,inactive
COc1cc(/C=C/C(=O)O)ccc1O,inactive,inactive,inactive,inactive,inactive,inactive,inactive,inactive,inactive,inactive,inactive,inactive,inactive,,inactive,inactive,inactive,inactive,inactive,inactive
CC(O)/C=C/C1(O)C(C)(C)CC(O)CC1(C)O (stereo unspecified),inactive,inactive,inactive,inactive,inactive,inactive,inactive,inactive,inactive,inactive,inactive,inactive,inactive,inactive,inactive,inactive,inactive,inactive,inactive,inactive
CC1=CC[C@@]2(C[C@@H]1O)[C@@H](C(=O)O)CC[C@H]2C(C)C,inactive,inactive,inactive,inactive,inactive,inactive,inactive,inactive,inactive,inactive,inactive,inactive,inactive,inactive,,inactive,inactive,inactive,inactive,inactive
C=C(NC(=O)c1csc(-c2nc3c(cc2O)-c2nc(cs2)C(=O)NC(C(C)O)C(=O)N/C(=C(\C)O)c2nc(cs2)C(=O)NC2c4nc(cs4)C(=O)NC(COC(=O)c4c5c6c(cccc6n4O)COC(=O)[C@@H](OC4C[C@](C)(O)[C@H](N(C)C)[C@H](C)O4)C2OC5)c2nc-3cs2)n1)C(N)=O (stereo partly specified),inactive,inactive,inactive,,inactive,inactive,,,inactive,inactive,inactive,,,,,inactive,inactive,,inactive,inactive
C=C1C[C@@]23C=CC(=O)[C@@](C)(CCC(=O)Nc4c(OC5O[C@H](CO)[C@@H](O)[C@H](O)[C@H]5O)ccc(C(=O)O)c4O)C2C[C@@H]1CC3 (stereo partly specified),inactive,inactive,inactive,inactive,inactive,inactive,inactive,inactive,inactive,inactive,inactive,inactive,inactive,inactive,inactive,,inactive,inactive,,inactive
O=Cc1ccc2n1C[C@@]1(C[C@H](O)[C@@H](CO)O1)OC2,inactive,inactive,inactive,inactive,inactive,inactive,inactive,inactive,inactive,inactive,inactive,inactive,,inactive,inactive,inactive,inactive,inactive,inactive,inactive
CC(=O)NC[C@@H]1O[C@H](CC/C=C(C)/C(C)=C/C=O)[C@H](C)C[C@H]1O,inactive,,inactive,inactive,inactive,inactive,,inactive,inactive,inactive,inactive,inactive,inactive,,34.3 µM (active),,inactive,inactive,inactive,inactive
CCCCCCCCCCCCCCC[C@H](O)C[C@@H](O)C[C@@H](O)C[C@@H](O)C[C@@H](O)C[C@H]1CC=CC(=O)O1,2.11 µM (active),0.743 µM (active),3.34 µM (active),5.26 µM (active),,6.62 µM (active),2.96 µM (active),2.64 µM (active),,,,inactive,,8.6 µM (active),inactive,12 µM (active),inactive,,inactive,8.31 µM (active)
CC[C@H](C)[C@H](NC(=O)C(Cc1ccc(O)cc1)NC(=O)C(Cc1c[nH]c2ccccc12)NC(=O)[C@H](C)N)C(=O)N1C(C(=O)NC(Cc2ccc(O)cc2)C(=O)O)CC2(c3ccc(O)cc3)c3ccccc3NC12 (stereo partly specified) (H-A[ξW][ξY]I[X4][ξY]-OH),inactive,inactive,inactive,inactive,inactive,inactive,inactive,inactive,inactive,inactive,inactive,inactive,inactive,inactive,inactive,inactive,inactive,inactive,inactive,inactive
